Only some compounds are listed: those with a hit (about 2.4% of all), similar ones and a draw of the others.
D2 PAM-1 – D2 dopamine receptor (human) potentiation. P14416. potentiation, % at 10 µM. AID 485347. HEK293 T-REx D2, calcium flux, EC20 dopamine potentiation. actives 0.34% (n = 340,000);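 active = potentiation over 3 SD above the plate norm, cut at about 30% in these data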; note: 0% is about no effect
Target sequence (P14416 whole entry, looked up): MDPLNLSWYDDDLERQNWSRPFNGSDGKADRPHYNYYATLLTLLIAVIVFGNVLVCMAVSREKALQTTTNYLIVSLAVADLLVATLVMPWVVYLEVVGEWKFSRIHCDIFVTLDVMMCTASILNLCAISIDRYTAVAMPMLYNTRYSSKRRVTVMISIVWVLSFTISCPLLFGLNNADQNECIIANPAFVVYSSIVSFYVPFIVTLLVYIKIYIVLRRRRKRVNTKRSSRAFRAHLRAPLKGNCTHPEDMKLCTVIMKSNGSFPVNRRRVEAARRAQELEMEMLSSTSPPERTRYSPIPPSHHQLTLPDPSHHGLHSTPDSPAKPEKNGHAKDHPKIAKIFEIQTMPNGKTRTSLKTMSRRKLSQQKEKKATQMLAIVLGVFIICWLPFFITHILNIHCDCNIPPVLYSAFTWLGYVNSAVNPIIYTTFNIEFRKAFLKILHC
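Primary screen. Calcium kinetics in induced HEK293 T-REx D2 cells: compound pre-addition 180 s, EC20 dopamine, 180 s more.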
D2 PAM-2 – human D2 receptor positive allosteric modulation; DiscoveRx D2 beta-arrestin cells, luminescence, 90 min; 100% = 57 uM dopamine signal; potentiation, % (no concentration beside the values); actives 0.23% (n = 360,000); AID 624464; in the data active = potentiation above about 50%
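PathHunter beta-arrestin assay in DiscoveRx D2 cells. Compounds were added with an EC20 of dopamine (50 nM final) for 90 min at 37 deg C. Luminescence was read 1 h after detection reagent, with 57 uM dopamine as the EC100 control.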
D2 ag-1 – activates the human D2 dopamine receptor. P14416. HEK293 T-REx D2 cells, calcium flux agonist mode. activation, % at 2 µM. actives 0.53% (n = 340,000);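 active = activation over 3 SD above normal in the single-dose calcium agonist read, cut at about 30% in these data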; note: 0% is about no effect
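HEK293 Trex D2 cells, tetracycline-induced, o/n 30 C 5% CO2; no-wash Ca dye, RT 30–90 min; 10-cycle baseline, 23 nl cpd added, kinetic Ca read 180 s; agonist hits = positive Ca response.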
D2 ag-2 – agonists of human D2 dopamine receptor (beta-arrestin) | DiscoveRx PathHunter D2 beta-arrestin, luminescence, 90 min; 100% = 57 uM dopamine signal | actives 0.084% (n = 360,000) | activation, % (no concentration beside the values) | AID 624465 | P14416; in the data active = activation above about 40%
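DiscoveRx PathHunter D2 beta-arrestin cells (2,100/well) attached overnight, then compound-stimulated 90 min at 37 C in HBSS/10 mM HEPES/0.1% Tween-20 buffer; beta-galactosidase complementation read by luminescence after 1 h at ambient temperature. Dopamine 57 uM final (EC100) as control.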
D2 antag – antagonizes the human D2 dopamine receptor; inhibition, % at 10 µM; actives 2% (n = 340,000); HEK293 TREx D2 cells, calcium flux, dopamine EC80; P14416; in the data active = inhibition above about 30%; inactive = below that, where a call was filed; note: 0% is about no effect
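Overnight-induced (tetracycline, 30 C) HEK293 T-REx cells carrying force-coupled D2 receive a no-wash calcium dye, then compound, then EC80 dopamine at 180 s; signals are read kinetically throughout.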
Numbers without * were called inactive; / = no result given.

SMILES	D2 PAM-1	D2 PAM-2	D2 ag-1	D2 ag-2	D2 antag
O=C(CSc1nnnn1Cc1ccccc1)NCC(=O)c1ccccc1	-4	-24	0	-1	-18
Cc1cccc(C)c1NC(=O)CCCn1c(=O)c2cccn2c2ccccc21	-2	/	0	/	/
CCCCNC(=O)CSc1cc(=O)n(C)c2ccccc12	-3	-6	-1	-4	35*
CCCCN1C(=O)/C(=C/C=C2\Oc3ccccc3N2CC)SC1=S	-5	-8	61*	2	-7
S=C(NCCc1ccccc1)N1CCOCC1	-4	-7	0	-2	29
Cc1ccn2cc(CNC(=O)c3cccc(C(F)(F)F)c3)nc2c1	5	/	1	/	/
Cc1cc(NC(=O)CCC(=O)N(CCC(C)C)C(C(=O)NC2CCCC2)c2ccccc2C)no1 (centres undefined)	-2	-1	1	8	51*
CCOC(=O)N1CCN(CC(O)COc2ccc(C(C)C)c(C)c2)CC1 (centres undefined)	-19	-3	31*	-3	7
O=C1S/C(=C\c2ccc(Cl)cc2)C(=O)N1CCn1cnnn1	38*	-7	1	-5	-1
N/C(=N\c1nc2c(c(=O)[nH]1)CCCC2)Nc1ccccc1	8	11	0	0	-4
CCOc1cccc(/C(O)=C2/C(=O)C(=O)N(CCOC)C2c2ccco2)c1 (centres undefined)	34*	-26	0	0	14
COc1ccc2c3c(cccc13)N(C)N=C2C	8	56*	0	7	-1
Cc1ccc(NC(=O)Cn2c(=O)n(-c3ccccc3)c(=O)c3ccc(C(=O)NCc4ccc5c(c4)OCO5)cc32)c(C)c1	20	/	1	/	/
CCOC(=O)N1CCC(NC(=O)Cc2ccccc2)CC1	-3	-16	0	-5	-1
O=C1c2cccc3c(O)ccc(c23)C(=O)N1Cc1ccco1	8	29	61*	12	20
CCc1nc2ccc(C(=O)NCCc3ccc(OC)c(OC)c3)cc2nc1CC	3	8	0	4	-1
O=C(O)c1ccc2nc(-c3cc4cccc(O)c4oc3=O)[nH]c2c1	4	/	0	/	/
COc1ccc(CNc2nc(NCc3ccc(OC)cc3)n(C(=O)c3ccncc3)n2)cc1	8	-10	1	-2	3
CC1CCN(C(=O)CSc2nnc(-c3ccc(S(=O)(=O)N4CCOCC4)cc3)n2C)CC1	53*	-8	0	-1	-17
Cn1c(CS(=O)Cc2c(Cl)cccc2Cl)nnc1SCc1ccc(Cl)cc1 (centres undefined)	11	-10	-1	0	31*
CCOc1cc(/C=N\NC(=O)OC(C)(C)C)ccc1OC(=O)c1ccco1	-3	-9	-2	-1	31*
COc1ccc(/C=C/C(=O)Nc2cc(C(F)(F)F)ccc2Cl)cc1	-21	-26	0	4	32*
Cc1cc(OC(C)C(=O)N(Cc2ccco2)Cc2ccco2)cc(C)c1Cl (centres undefined)	/	/	0	/	/
O=C(NNc1nc2ccc(F)cc2s1)c1cccc(F)c1	-14	-20	5	6	41*
O=C(O)CCCC(=O)Nc1cccc([N+](=O)[O-])c1	38*	-7	-1	-1	-14
SMILES	D2 PAM-1	D2 PAM-2	D2 ag-1	D2 ag-2	D2 antag
CCOc1cc(CN2CCCC(N3CCN(c4ccc(F)cc4)CC3)C2)ccc1OC (centres undefined)	-15	-1	0	-4	-2
CCC(CC)C(=O)Nc1ccc(C(=O)OCc2cc(=O)n3nc(C4CC4)sc3n2)cc1	-1	/	2	/	/
CCOC(=O)c1c(-c2ccccc2)oc2ccc(OCC(=O)O)cc12	-10	-13	0	-7	33*
O=c1c(Cc2ccc(F)cc2)c(O)ccn1CCc1ccccn1	-7	-2	1	-4	41*
Cc1ccc(-n2c(SCC(=O)NCc3ccccc3)nc3n[nH]c(C)c3c2=N)cc1Cl	-10	/	0	/	/
Cc1cc(C)cc(C(=O)OCC(=O)N2CCCCCC2)c1	-23	-1	0	1	42*
CC(=O)O[C@]1(C(C)=O)CC[C@H]2[C@@H]3C=C(Cl)C4=CC(=O)CC[C@]4(C)[C@H]3CC[C@@]21C	8	-3	1	-4	-5
CN(C)CCCN1c2ccccc2Sc2ccc(Cl)cc21	-28	-30	1	0	86*
C=CCOc1c(Br)cc(/C=C(\C#N)C(N)=O)cc1OC	-4	-3	1	0	-2
CS(=O)(=O)c1ccc(Oc2ccc(-c3nnco3)cc2)c([N+](=O)[O-])c1	41*	7	2	2	-2
C/C(CCc1ccc2c(c1)OCO2)=N\N=C1\NC(=O)CC(C(=O)Nc2ccccc2F)S1 (centres undefined)	15	-5	0	-1	40*
O=C(Nc1cccc(Cl)c1)NC1CC2CCC(C1)N2Cc1cccs1 (centres undefined)	-17	-4	0	1	73*
c1coc(CNC2CCCCCCC2)c1	1	21	0	-2	-5
Cc1cc(NC(=O)c2ccc3c(c2)C(=O)N(C2CCCCC2)C3=O)no1	-5	0	0	-1	56*
CCC(C)Sc1oc(-c2ccco2)nc1S(=O)(=O)c1ccc(Cl)cc1 (centres undefined)	8	/	3	/	/
CCc1ccc(NC(=O)CCC(=O)Nc2nnc(C(C)C)s2)cc1	2	-3	1	0	43*
Cc1ccc(NC(=O)Cn2ncn3c(cc4ccccc43)c2=O)cc1C	5	/	0	/	/
Cc1cc[n+](-c2[nH]c(=O)sc2/C=N/NC([S-])=Nc2ccccc2)cc1	0	-14	0	-2	-12
COc1ccc(NC2=C(C(C)=O)C(c3ccc(OC)cc3)C(C(C)=O)C(C)(O)C2)cc1 (centres undefined)	14	-4	0	5	6
FC(F)Oc1ccc(NC(=S)NC2CCCCCCC2)cc1	15	2	2	-3	33*
CCN(C(=O)Cn1c(=O)n(Cc2ccccc2)c(=O)c2c1c1cc(OC)ccc1n2C)c1ccccc1	6	/	1	/	/
Cc1nc(NS(=O)(=O)c2ccccc2)sc1NC(=O)Nc1ccc(Cl)cc1	-16	-3	1	6	-18
Sc1nnc(-c2ccc(Cl)cc2)n1Cc1ccccc1	-1	-16	0	2	39*
O=C(NCCNC(=O)c1ccco1)c1ccco1	/	1	-3	-4	-2
COc1ccc(Cl)cc1NC(=O)NCc1ccco1	-16	-11	0	-5	18
CCOC(=O)c1sc(C)c2c(=O)n(Cc3ccc(Cl)cc3)c(C)nc12	29	28	0	-1	38*

Compound activity from PubChem BioAssay.
